Laboratory results published in ChEMBL document CHEMBL5308504, “Tm Shift (DSF) assay results for EUbOPEN Chemogenomics Library” (2023).

Experiments:
Settings in all cases: Compound concentration 20.0 uM, Protein concentration 2.0 uM, Result type QC Liability
[1] = biological target: Tyrosine-protein kinase ABL1 (Homo sapiens) (UniProt P00519)
[2] = biological target: Casein kinase I isoform delta (Homo sapiens) (UniProt P48730)
[3] = biological target: Glycogen synthase kinase-3 beta (Homo sapiens) (UniProt P49841)
Chain of Glycogen synthase kinase-3 beta (Homo sapiens) (P49841 whole entry, looked up): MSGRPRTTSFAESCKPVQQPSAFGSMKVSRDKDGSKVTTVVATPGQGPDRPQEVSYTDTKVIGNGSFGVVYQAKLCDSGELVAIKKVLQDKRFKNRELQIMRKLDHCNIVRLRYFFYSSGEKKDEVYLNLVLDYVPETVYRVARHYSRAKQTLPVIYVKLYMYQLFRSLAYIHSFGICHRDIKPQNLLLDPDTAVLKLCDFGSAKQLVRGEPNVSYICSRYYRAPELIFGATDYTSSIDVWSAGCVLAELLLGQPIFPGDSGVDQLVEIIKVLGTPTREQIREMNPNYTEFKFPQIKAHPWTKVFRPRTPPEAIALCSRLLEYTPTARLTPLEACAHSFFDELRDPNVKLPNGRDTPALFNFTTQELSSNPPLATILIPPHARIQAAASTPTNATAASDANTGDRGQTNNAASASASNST

[4] = biological target: Mitogen-activated protein kinase 1 (Homo sapiens) (UniProt P28482)
Chain of Mitogen-activated protein kinase 1 (Homo sapiens) (P28482 whole entry): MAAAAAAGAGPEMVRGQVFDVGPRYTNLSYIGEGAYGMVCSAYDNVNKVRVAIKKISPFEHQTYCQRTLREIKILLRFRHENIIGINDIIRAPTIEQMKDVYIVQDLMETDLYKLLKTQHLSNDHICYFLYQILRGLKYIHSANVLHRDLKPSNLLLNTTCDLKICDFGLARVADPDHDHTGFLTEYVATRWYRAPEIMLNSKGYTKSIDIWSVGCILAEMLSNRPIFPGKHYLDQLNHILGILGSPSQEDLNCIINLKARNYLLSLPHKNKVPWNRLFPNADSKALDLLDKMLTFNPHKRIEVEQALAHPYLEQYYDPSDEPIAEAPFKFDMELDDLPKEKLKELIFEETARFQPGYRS

[5] = biological target: T1, Aurora kinase A (Homo sapiens) (UniProt O14965)
T1 sequence (whole entry): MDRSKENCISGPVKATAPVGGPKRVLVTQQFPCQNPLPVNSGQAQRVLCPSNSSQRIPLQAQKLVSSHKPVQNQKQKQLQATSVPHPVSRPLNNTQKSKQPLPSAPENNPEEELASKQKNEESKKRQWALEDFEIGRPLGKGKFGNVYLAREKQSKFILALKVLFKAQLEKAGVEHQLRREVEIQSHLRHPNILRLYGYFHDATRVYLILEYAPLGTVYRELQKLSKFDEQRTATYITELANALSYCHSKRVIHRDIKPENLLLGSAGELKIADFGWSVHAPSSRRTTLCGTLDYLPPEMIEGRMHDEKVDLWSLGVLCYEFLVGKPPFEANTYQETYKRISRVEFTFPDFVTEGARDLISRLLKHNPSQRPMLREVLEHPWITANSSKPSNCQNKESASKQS

[6] = biological target: Cyclin-dependent kinase 2 (Homo sapiens) (UniProt P24941)

Chain of Casein kinase I isoform delta (Homo sapiens) (P48730 whole entry, looked up, canonical isoform): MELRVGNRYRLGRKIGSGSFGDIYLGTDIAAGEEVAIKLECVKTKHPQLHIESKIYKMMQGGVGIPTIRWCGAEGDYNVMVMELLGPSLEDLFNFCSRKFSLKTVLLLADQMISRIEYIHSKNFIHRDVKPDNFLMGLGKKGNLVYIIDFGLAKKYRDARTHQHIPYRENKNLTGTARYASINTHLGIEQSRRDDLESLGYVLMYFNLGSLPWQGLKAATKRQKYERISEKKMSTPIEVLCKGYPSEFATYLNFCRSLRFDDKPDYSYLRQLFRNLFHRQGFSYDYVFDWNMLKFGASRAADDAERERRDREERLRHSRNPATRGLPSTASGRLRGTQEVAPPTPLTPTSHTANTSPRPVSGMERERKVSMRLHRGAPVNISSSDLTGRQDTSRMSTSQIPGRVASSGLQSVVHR
Chain of Tyrosine-protein kinase ABL1 (Homo sapiens) (P00519 whole entry, canonical isoform): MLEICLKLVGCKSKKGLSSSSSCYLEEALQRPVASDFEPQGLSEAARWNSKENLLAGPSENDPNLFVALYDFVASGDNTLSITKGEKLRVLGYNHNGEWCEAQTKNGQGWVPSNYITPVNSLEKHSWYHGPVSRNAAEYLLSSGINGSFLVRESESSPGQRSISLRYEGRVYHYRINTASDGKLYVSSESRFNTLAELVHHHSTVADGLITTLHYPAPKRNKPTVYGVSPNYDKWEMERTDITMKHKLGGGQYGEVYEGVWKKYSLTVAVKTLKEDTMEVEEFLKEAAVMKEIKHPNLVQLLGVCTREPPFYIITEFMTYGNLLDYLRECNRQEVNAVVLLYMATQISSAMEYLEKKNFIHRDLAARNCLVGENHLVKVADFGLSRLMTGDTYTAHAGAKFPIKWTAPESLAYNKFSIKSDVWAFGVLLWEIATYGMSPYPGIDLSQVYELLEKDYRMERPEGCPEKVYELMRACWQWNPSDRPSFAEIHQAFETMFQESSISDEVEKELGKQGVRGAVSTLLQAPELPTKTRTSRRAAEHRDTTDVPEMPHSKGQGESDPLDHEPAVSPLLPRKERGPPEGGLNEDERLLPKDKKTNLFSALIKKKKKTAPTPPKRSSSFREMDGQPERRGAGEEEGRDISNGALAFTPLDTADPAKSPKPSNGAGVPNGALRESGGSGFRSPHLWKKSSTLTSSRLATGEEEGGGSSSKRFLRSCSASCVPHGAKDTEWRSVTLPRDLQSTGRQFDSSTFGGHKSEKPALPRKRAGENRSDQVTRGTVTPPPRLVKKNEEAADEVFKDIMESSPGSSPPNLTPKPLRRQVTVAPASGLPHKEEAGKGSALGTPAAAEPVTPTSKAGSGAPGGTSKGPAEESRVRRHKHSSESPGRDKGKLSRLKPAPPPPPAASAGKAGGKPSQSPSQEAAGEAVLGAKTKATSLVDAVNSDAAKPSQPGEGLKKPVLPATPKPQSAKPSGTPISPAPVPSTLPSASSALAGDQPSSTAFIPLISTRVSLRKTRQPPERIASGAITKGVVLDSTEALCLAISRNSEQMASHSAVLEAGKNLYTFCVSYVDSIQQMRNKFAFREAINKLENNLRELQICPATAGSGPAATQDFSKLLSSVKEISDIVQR

SMILES | ΔTm [1] [°C] | ΔTm [2] [°C] | ΔTm [3] [°C] | ΔTm [4] [°C] | ΔTm [5] [°C] | ΔTm [6] [°C]
CCN1CCN(Cc2ccc(Nc3ncc(F)c(-c4cc(F)c5nc(C)n(C(C)C)c5c4)n3)nc2)CC1 | 3.44 | 4.97 | 11.1 | 1.41 | 3.81 | –
CN[C@@H](C)C(=O)N[C@H]1CN(C(=O)CC(C)C)CC[C@H]2CC[C@@H](C(=O)NC(c3ccccc3)c3ccccc3)N2C1=O | -0.01 | 0.05 | -0.59 | 0.19 | 0.17 | 0.45
O=C1NC(=NCc2cccs2)SC1=Cc1ccc2ncccc2c1 | 2.9 | 0.75 | 3.78 | 0.66 | -0.94 | –
COc1cc(N(C)c2ccnc3ccc(C(F)(F)F)cc23)cc(OC)c1OC | 0.48 | 1.1 | -0.36 | 0.28 | -0.2 | -0.12
COc1ccc(COc2ccc(Cc3cnc(N)nc3N)cc2OC)cc1 | -0.19 | -0.66 | -0.98 | 0.25 | -0.26 | –
O=C(Nc1ccc(OC(F)(F)Cl)cc1)c1cnc(N2CC[C@@H](O)C2)c(-c2cc[nH]n2)c1 | – | 0.99 | 0 | 0.21 | 0.17 | 1.08
O=C(NC1CCNCC1)c1n[nH]cc1NC(=O)c1c(Cl)cccc1Cl | 0.36 | 0.04 | 11.4 | -0.04 | -1.05 | –
CC(C)C(=O)N1CCC(c2cn(C)c3ncc(NC(=O)c4cccc(C#N)c4)c(C(F)(F)F)c23)CC1 | -0.05 | 0.74 | -0.4 | 0.36 | -0.71 | 0.71
COc1cc(CN(CCN)C(=O)N[C@@H](C)c2ccccc2)ccc1OCc1ccccc1 | 0.76 | 0.16 | -0.67 | 0.02 | 0.4 | 1.02
CC(C)(C)c1cnc(CSc2cnc(NC(=O)C3CCNCC3)s2)o1 | 0.04 | 1.29 | 8.72 | 0.73 | 4.45 | –
O=C(NCCS(=O)(=O)c1ccc(C(F)(F)F)cn1)c1ccc(Cl)cc1 | 0 | 0.23 | -1.08 | 0.3 | -0.52 | 0.73
Cc1cc([N+](=O)[O-])c(NS(=O)(=O)c2cccc(C(=O)O)c2)cc1-c1cccnc1 | 0.08 | 0.28 | 0.02 | 0.58 | 0.29 | 0.85
CN1Cc2nccc(-c3cn(C)nc3-c3ccc(F)cc3)c2C1=O | 1.06 | 8 | -0.07 | 0.37 | -0.11 | 0.02
CC(=O)N(CCN(C)C)c1ccc(N/C(=C2\C(=O)Nc3cc(Cl)ccc32)c2ccccc2)cn1 | 8.38 | 2.87 | 11.3 | 0.38 | 7.54 | 3.16
CCc1cnn2c(NCc3ccc[n+]([O-])c3)cc(N3CCCCC3CCO)nc12 (centres undefined) | 0.22 | 1.31 | 7.6 | 1.41 | -0.54 | –
CC(C)S(=O)(=O)c1ccccc1Nc1nc(N[C@@H]2CCCN(CCCCCCCNC(=O)COc3cccc4c3C(=O)N(C3CCC(=O)N(C)C3=O)C4=O)C2)ncc1Cl (some centres undefined) | 1.22 | 1.07 | 8.52 | 0.83 | 7.69 | 1.08
COc1ccc(N(C(=O)Nc2c(C)cccc2C)c2cc(Nc3ccc(N4CCN(C)CC4)cc3)ncn2)c(OC)c1 | – | 2.65 | 3.75 | 0.48 | 10.1 | 0.7
COc1ccc(F)c(F)c1C(=O)c1cnc(NC2CCN(S(C)(=O)=O)CC2)nc1N | 0.33 | 0.3 | 7.07 | 0.27 | 0.02 | –
